High-throughput results as filed in PubChem.
This is a sample that favours compounds with a hit; in the whole collection about 5.9% have one here.
GLP-1R inv ag = inverse agonists of human GLP-1 receptor; AID 624417; P43220; HEK293 GLP-1R CRE-luciferase, luminescence, 24 h; GLP-1R form is constitutively active; 410,000 tested, 1.6% active; Potency, µM (series often up to 38.3 µM), inactives show at the top dose activity change, negative = inhibition, hits mostly inhibitors; note: % is set by controls: 0 for no effect and ±100 for the full control effect; nearly all actives have a fitted effect of over 55% in size
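HEK293 cells stably co-expressing a cAMP-responsive luciferase reporter and constitutively active GLP-1R were seeded, incubated 12 h, then exposed to compounds for 24 h at 37 C. Luminescence was read 12 min after detection reagent; inverse agonists lower signal.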
GLP1R ag = GLP-1 receptor (human) agonism; P43220; HEK293 GLP-1R CRE-luciferase, luminescence, 4-6 h; cells express a hypersensitive GLP-1R form; Potency, µM (series often up to 45.6 µM), for inactives: top-dose activation, hits mostly activators; 380,000 tested, 0.007% active; note: % of control where 0% means no effect
Gal4-VP16 FLuc = Gal4-VP16 reporter inhibition counter-screen; Drosophila S2 Gal4-VP16 UAS-luciferase, luminescence, 20 h; 310,000 tested, 3.5% active; AID 2546; Potency, µM (doses to about 53.6 µM), without a hit: at the highest dose activity, negative = inhibition, actives largely listed as inhibitors;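 note: Gal4-VP16 expression switched on by copper sulfate through the metallothionein promoter; % is set by controls: 0 for no effect and ±100 for the full control effect; nearly all actives have a fitted effect of over 50% in size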
RORg inh = ROR gamma (mouse) transcription inhibition; Drosophila S2 Gal4-RORgamma UAS-luciferase reporter, 20 h; P51450; Potency, µM (series often up to 53.6 µM), inactives show top-dose activity change, negative = inhibition, most hits filed as inhibitors; 310,000 tested, 5.4% active; AID 2551; note: % is set by controls: 0 for no effect and ±100 for the full control effect; nearly all actives have a fitted effect of over 60% in size
Target sequence (P51450 whole entry, looked up, the tested form may be a part): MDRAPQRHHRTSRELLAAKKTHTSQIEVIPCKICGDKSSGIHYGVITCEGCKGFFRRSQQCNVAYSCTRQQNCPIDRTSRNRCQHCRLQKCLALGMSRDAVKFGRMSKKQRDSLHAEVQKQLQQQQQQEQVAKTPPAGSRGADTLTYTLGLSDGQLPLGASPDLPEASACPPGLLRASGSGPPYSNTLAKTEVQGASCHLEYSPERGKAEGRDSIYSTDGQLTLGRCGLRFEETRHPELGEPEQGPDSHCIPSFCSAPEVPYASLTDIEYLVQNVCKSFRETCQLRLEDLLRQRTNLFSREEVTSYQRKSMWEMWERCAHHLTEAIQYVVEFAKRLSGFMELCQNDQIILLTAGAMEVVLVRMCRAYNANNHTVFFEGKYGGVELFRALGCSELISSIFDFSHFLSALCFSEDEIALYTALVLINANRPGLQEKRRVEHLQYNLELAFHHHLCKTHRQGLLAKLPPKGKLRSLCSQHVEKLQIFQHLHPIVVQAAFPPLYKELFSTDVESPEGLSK
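Luminescence from a UAS-regulated Photinus luciferase reporter in stably transfected Drosophila Schneider cells is measured; decreased signal marks ROR gamma inhibition. Fusion expression is induced by 700 uM copper sulfate for 20 hr.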
HEK293 tox = cytotoxic in the GLP-1 receptor inverse agonist counter-screen; 410,000 tested, 0.13% active; Potency, µM (top dose mostly 38.3 µM), inactives show at the top dose activity change, negative = inhibition, usual class: inhibitors; HEK293 cAMP-luciferase reporter cells, luminescence, 24 h;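 note: loss of luciferase light is scored as toxicity; % is set by controls: 0 for no effect and ±100 for the full control effect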
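1536-well qHTS counterscreen of the MLSMR; 200 cells/uL, 12 h pre-incubation, 23 nL cpd, 24 h at 37 deg C 5% CO2, luciferase detection reagent, 12 min RT, luminescence. Inhibition = undesired.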
* = called active by the depositor; ? = inconclusive; · = no result shown; ! = not confirmed by another sample; [ ] = remark or other dose. Calls come from the whole dose curve; as a rule, active = well fitted curve in the direction sought with a large enough effect; inconclusive = small, poorly fitted or top-dose-only effect, or another doubt; inactive = no such curve, though single readings can be large; an effect the other way counts as inactive or inconclusive. Potency is the fitted concentration of half-maximal effect.

SMILES	GLP-1R inv ag	GLP1R ag	Gal4-VP16 FLuc	RORg inh	HEK293 tox
CCCCC(=O)Nc1ccc(C)c(S(=O)(=O)N2CCCCCC2)c1	?	7.2%	·	·	-4.9%
Oc1cccc(C=Nc2cccc3ccccc23)c1O	31.2%	-3.0%	12.6µM*	11.2µM*	?
CCOC(=O)c1cnc(-n2nc(C)cc2C)nc1Oc1ccc(C#N)cc1	16.1%	2.3%	-9.9%	0.9%	-2.7%
CC1(C)Cc2cccc(OCC(=O)N3CCN(c4cccc(C(F)(F)F)c4)CC3)c2O1	10µM*	0.3%	·	·	-6.4%
C=CCOC(=O)N[C@H](/C(C(=O)OC)=C(\C)NCc1ccccc1)c1cccc(F)c1	·	·	-25.2%	-2.5%	·
CN1CCN(C(=O)CCN2C(=O)/C(=C\c3ccccc3F)SC2=S)CC1	?	-3.7%	-16.8%	5.62µM*	?
Cc1cc(C(=O)N/N=C/c2cccn2C)n[nH]1	32.0%	0.4%	-0.3%	15.4%	3.9%
CN=c1scc(-c2ccco2)n1/N=C/c1ccc(O)c(O)c1	237.2%	5.5%	0.708µM*	0.0891µM*	?
Cc1nnc(NC(=O)c2ccccc2-c2ccccc2C(=O)O)s1	-18.7%	-0.1%	-1.8%	14.6%	-2.9%
CC(C)c1ccc(NC(=O)C2CCCN(S(=O)(=O)c3cccc4cccnc34)C2)cc1 (configuration not stated)	?	·	·	·	-4.6%
CCOC(=O)N1CCN(C(=S)NC(=O)c2cc(Br)ccc2Cl)CC1	-22.9%	5.5%	5.01µM*	0.891µM*	-7.4%
Cc1c(CC(=O)N2CCCCC2)c(=O)oc2c(C)c3occ(C(C)(C)C)c3cc12	7.0%	·	·	·	0.9%
CC1CCN(C(=O)Cn2c(=O)n(CCCCCC(=O)NCc3ccccc3Cl)c(=O)c3sccc32)CC1	4.7%	·	·	·	-9.8%
C/C(=N\NC(=O)c1cc2ccccc2cc1O)c1cc2ccccc2o1	?	-3.3%	?	10µM*	-0.6%
COc1cc(C(=O)Nc2nnc(C3=COCCO3)o2)cc(OC)c1OC	29.2%	-8.9%	2.82µM*	2.51µM*	7.4%
COc1ccc(/C=C2\C(=O)NC(=S)N2C(=O)c2ccc(C)cc2)cc1	8.6%	-10.7%	?	22.4µM*	-0.1%
COc1ccccc1CNC(=O)c1c(-c2ccccc2Cl)noc1C	?	0.8%	-2.9%	-2.7%	-21.8%
Cc1cc(/C=N/n2cnnc2)c(C)n1-c1ccc(OCc2ccccc2F)cc1	?	4.8%	?	-35.7%	12.3%
Cc1ccc(C(=O)c2cn(Cc3ccccc3C)c3nc(C)ccc3c2=O)cc1	7.7%	·	·	·	9.7%
CCOC(=O)C1(C)C=C(Nc2ccc(C(N)=O)cc2)C(=O)N1c1ccccc1 (configuration not stated)	11.2%	2.5%	·	·	-5.1%
COc1ccccc1Nc1nc(N)nc(CN2CCN(c3ccccc3F)CC2)n1	?	-5.4%	7.94µM*	1.78µM*	2.1%
O=C1Cc2c([nH]c3ccc(Br)cc23)-c2ccccc2N1	8.3%	-7.8%	25.1µM*	-5.3%	-12.8%
C=CCN(c1ccccc1)S(=O)(=O)c1cccc(C(=O)NC2CCN(Cc3ccccc3)CC2)c1	12.6µM*	-1.0%	·	·	?
CCc1ccccc1N(CC)C(=O)C1CCN(c2ncnc3c2nc2n3CCCCC2)CC1	8.91µM*	-1.7%	-3.8%	-21.0%	-26.7%
Cc1cccc(NC(=S)NN2CCN(C)CC2)c1C	3.6%	0.8%	8.6%	8.5%	0.7%
SMILES	GLP-1R inv ag	GLP1R ag	Gal4-VP16 FLuc	RORg inh	HEK293 tox
CCCCCCn1c(SCC(=O)Nc2cc(C)on2)nc2ccccc2c1=O	20.3%	22.9%	7.6%[0.365 µM]	3.98µM*	-3.5%
COc1ccc(C(=O)/C=C/c2ccc(OC(=O)c3cc(OC)c(OC)c(OC)c3)cc2)cc1	49.8%	2.5%	7.08µM*	1.78µM*	34.6%
C[C@@H](N)C1CCC(C(=O)Nc2ccncc2)CC1 (some centres not stated)	·	·	-4.3%	3.8%	·
NCCC[C@@H](CC(=O)N[C@@H]1CCNC[C@H]1C(=O)N[C@H](CC(=O)N[C@@H](CCC(=O)O)CC(=O)O)Cc1c[nH]c2ccccc12)NC(=O)C[C@H](Cc1c[nH]c2ccccc12)NC(=O)[C@@H]1CNCC[C@H]1N	·	·	-9.2%	-5.0%	·
Cc1ccc(/C=C2/Sc3ccccc3N(CC(=O)NCC3CCCO3)C2=O)cc1 (configuration not stated)	?	8.8%	-0.7%	6.0%	4.9%
CCn1cc(C(=O)OCC(=O)Nc2cc(OC)cc(OC)c2)c(=O)c2ccc(C)nc21	12.7%	-0.1%	·	·	-4.2%
FC(F)(F)c1cccc(NC(=S)Nc2ccc(Cl)c(Cl)c2)c1	?	0.4%	?	?	-28.9%
CC(C)(C)NC(=S)N/N=C/c1cccnc1	?	7.9%	10µM*	5.62µM*	?
COC(=O)[C@H]1O[C@@H](c2cc(OC)c(C)c(OC)c2O)[C@H](C)[C@@H](O)[C@H]1C	·	·	-8.0%	-11.3%	·
CCN(Cc1ccccc1)S(=O)(=O)c1ccc(C(=O)N2CCN(c3nc4ccccc4s3)CC2)cc1	8.2%	-12.0%	22.4µM*	?	-2.8%
c1ccc(-c2nn[nH]n2)c(Nc2cccc3c2CCCC3)c1	·	·	-21.6%	17.7%	·
O=C(/C=C/c1ccc(O)cc1)c1ccc(O)cc1O	?	12.9%	?	1.78µM*!	-6.4%
Cc1ccc(/C=C/c2onc(C)c2S(=O)(=O)N2CCC(C(=O)N3CCN(c4ccccc4F)CC3)CC2)cc1	-6.1%	-1.8%	·	·	4.0%
CCC1=C2CC[C@H]3C(=O)N(c4ccccc4)C(=O)[C@H]3[C@H]2[C@@]2(C)C(=O)N(CC(=O)OC)C(=O)N2C1=O	·	·	2.0%	2.5%	·
c1ccc(-c2ccc3c(c2)c2c4n3CCN=C4CCC2)cc1	0.0%	28.7%	?	11.2µM*	40.5%
O=C(Nc1ccc(Cl)c(S(=O)(=O)N2CCOCC2)c1)c1ccccc1-c1ccc(C(F)(F)F)cc1	2.82µM*	19.1%	-17.5%	34.5%	2.4%
CC(C)(C)C1CCc2c(sc(N)c2C(N)=O)C1 (configuration not stated)	?	-1.4%	15.8µM*	0.0%	4.8%
O=C(CSc1nnc(CNc2ccc(Cl)cc2)o1)Nc1nc2ccccc2s1	-8.3%	-14.5%	?	14.1µM*	-6.7%
CN(C1CCCCC1)S(=O)(=O)c1ccc2c(c1)c(=O)c(C(=O)NCCc1ccc(Cl)cc1)cn2C	4.2%	·	·	·	0.0%
COc1ccc(-c2nc(CN3CCC(C(=O)NCCCN4CCN(c5ccccc5F)CC4)CC3)c(C)o2)cc1OC	10µM*	·	·	·	12.6µM*
CC1CC=CC2C1C(=O)N(Cc1ccccc1)C2c1ccc(/C=C/c2ccccc2)cc1F (configuration not stated)	·	·	-12.4%	-3.3%	·
CC1(Cc2ccccc2C#N)C(=O)Nc2ccc(OC(F)(F)F)cc21 (configuration not stated)	?	4.8%	·	·	2.6%
